Measurements reported in PubChem BioAssay (NCATS).
Inconclusive results are not listed. Calls of active or inactive are those of the source. Calls come from the whole dose curve; as a rule, active = well fitted inhibition curve with a large enough effect; inconclusive = small, poorly fitted or top-dose-only effect; inactive = flat fitted curve, though single readings scatter.

Molecular target: Calcium and integrin-binding protein 1 (Homo sapiens) (UniProt Q99828)
Experiment: Primary qHTS for Identification of Calcium Integrin Binding Protein 1 (CIB1) Competitor (AID 1508620); note: top concentration of the series differs between compounds
Settings: CIB1-GST / FITC-alphaIIb peptide fluorescence polarization; series mostly up to 57.7 µM
Summary of the method: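 Fluorescence polarization competition: GST-tagged CIB1 (1 uM final) preincubated with compound 15 min at room temperature, then FITC-labelled alphaIIb peptide (100 nM final) added. After 15 min at room temperature, polarization read at Ex 480/Em 540.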

Calcium and integrin-binding protein 1 (Homo sapiens), sequence (Q99828 whole entry, looked up): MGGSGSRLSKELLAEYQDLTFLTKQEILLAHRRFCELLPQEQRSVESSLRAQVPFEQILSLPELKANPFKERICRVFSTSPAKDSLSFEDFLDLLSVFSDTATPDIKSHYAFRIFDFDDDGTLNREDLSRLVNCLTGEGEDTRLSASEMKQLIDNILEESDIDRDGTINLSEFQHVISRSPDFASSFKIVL

SMILES | outcome
CCOC(=O)[C@H](CCc1ccccc1)N[C@H]1CS[C@H](c2cccs2)CN(CC(=O)O)C1=O | inactive
COc1ccc(C(=O)CC(=O)c2ccc(C(C)(C)C)cc2)cc1 | inactive
COC(=O)Nc1nc2ccc(Sc3ccccc3)cc2[nH]1 | inactive
COc1cc(NS(=O)(=O)c2ccc(N)cc2)nc(OC)n1 | inactive
COc1cnc(NS(=O)(=O)c2ccc(N)cc2)nc1 | inactive
COC(=O)Nc1nc2ccc(S(=O)c3ccccc3)cc2[nH]1 (stereo not given) | inactive
CO[C@@]12[C@H](COC(N)=O)C3=C(C(=O)C(C)=C(N)C3=O)N1C[C@@H]1N[C@@H]12 | inactive
C1CCC(C(CC2CCCCN2)C2CCCCC2)CC1 (stereo not given) | inactive
O[C@@H](CNC[C@H](O)[C@H]1CCc2cc(F)ccc2O1)[C@@H]1CCc2cc(F)ccc2O1 | inactive
CCCN[C@H]1CCc2nc(N)sc2C1 | inactive
CNCC[C@H](Oc1cccc2ccccc12)c1cccs1 | inactive
O=C(O)c1cccnc1 | inactive
CCOC(=O)[C@H](CCc1ccccc1)N[C@H]1CCc2ccccc2N(CC(=O)O)C1=O | inactive
O=S(=O)(c1cccc2cnccc12)N1CCCNCC1 | inactive
N[C@@H](C(=O)N[C@@H]1C(=O)N2C(C(=O)O)=C(Cl)CS[C@H]12)c1ccccc1 | inactive
CCCOc1ccc(C(=O)OCCN(CC)CC)cc1N | inactive
COc1ccc2c(c1)c(CC(=O)OCC(=O)O)c(C)n2C(=O)c1ccc(Cl)cc1 | inactive
Cc1cccc(N(C)C(=S)Oc2ccc3ccccc3c2)c1 | inactive
N[C@@H](Cc1ccc(O)c(O)c1)C(=O)O | inactive
COC(c1ccccc1)(c1ccccc1)[C@H](Oc1nc(C)cc(C)n1)C(=O)O | inactive
NC(=O)N1c2ccccc2CC(=O)c2ccccc21 | inactive
CN1CCCC(n2nc(Cc3ccc(Cl)cc3)c3ccccc3c2=O)CC1 (stereo not given) | inactive
Cc1noc(NS(=O)(=O)c2ccc(N)cc2)c1C | inactive
C[C@]12C=CC(=O)C=C1CC[C@@H]1[C@@H]2C(=O)C[C@@]2(C)[C@H]1CC[C@]2(O)C(=O)CO | inactive
COc1ccc2cc3[n+](cc2c1OC)CCc1cc2c(cc1-3)OCO2 | inactive
